For 10 compounds, Potency results are on record in PubChem BioAssay (NCATS).

Assay [1] in a line: Quantitative High-Throughput drug screen in 47 multiple myeloma cell lines against the NCATS MIPE library collection: Delta47_JCRB cell viability assay (AID 1918925; further: nearly all actives have a fitted effect of over 45% in size). In outline: (§1)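 CellTiter-Glo luminescence (ATP) after 48 h compound exposure, 37C/5% CO2; 500 cells/well; MIPE 4.0 approved/investigational drugs pinned in; DMSO = 100%, media only = 0% viability.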
Assay [2] is described as follows: Quantitative High-Throughput drug screen in 47 multiple myeloma cell lines against the NCATS MIPE library collection: EJM_DSMZ cell viability assay (AID 1918926; further: nearly all actives have a fitted effect of over 30% in size). In outline:
as §1

A short description of assay [3]: Quantitative High-Throughput drug screen in 47 multiple myeloma cell lines against the NCATS MIPE library collection: ARP1_JJKsccF8 cell viability assay (AID 1918928; further: nearly all actives have a fitted effect of over 40% in size). In outline: (§2)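 Myeloma cells at 500 per well in 1536-well format treated with MIPE 4.0 library by pin transfer for 48 h at 37C, 5% CO2. Viability from ATP luminescence (CellTiter-Glo), normalized to DMSO (100%) and media-only (0%) wells.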

The nature of assay [4]: Quantitative High-Throughput drug screen in 47 multiple myeloma cell lines against the NCATS MIPE library collection: ARD_JJKsccE7 cell viability assay (AID 1918929). The essentials:
as §1

Assay [5] in a line: Quantitative High-Throughput drug screen in 47 multiple myeloma cell lines against the NCATS MIPE library collection: Karpas620_DSMZ cell viability assay (AID 1918959). Further: nearly all actives have a fitted effect of over 30% in size. In outline:
(§3)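 Viability readout: CellTiter-Glo luminescence following 5 min room-temperature incubation with reagent. Prior exposure: 48 h, 37C, humidified 5% CO2, 500 cells per well.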

A short description of assay [6]: Quantitative High-Throughput drug screen in 47 multiple myeloma cell lines against the NCATS MIPE library collection: KMM1_JCRB cell viability assay (AID 1918960). Further: nearly all actives have a fitted effect of over 30% in size. In outline: as §2
Assay [7] is described as follows: Quantitative High-Throughput drug screen in 47 multiple myeloma cell lines against the NCATS MIPE library collection: Karpas417_ECACC cell viability assay (AID 1918961). Particulars: Karpas417 myeloma viability, CellTiter-Glo ATP luminescence, 48 h; viability (% of DMSO): at 45.8 µM (top of the series). The essentials: (§4)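 Approved and investigational drugs from MIPE 4.0 were added by pin tool to 500 cells per well. After 48 hours at 37C, ATP-based CellTiter-Glo luminescence indicated remaining viability.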
On the technique in general: In ATP-based viability assays light output follows the ATP content of the culture.

Assay [8] in a line: Quantitative High-Throughput drug screen in 47 multiple myeloma cell lines against the NCATS MIPE library collection: JIM3_ECACC cell viability assay (AID 1918963; further: nearly all actives have a fitted effect of over 35% in size). In outline:
as §3

A short description of assay [9]: Quantitative High-Throughput drug screen in 47 multiple myeloma cell lines against the NCATS MIPE library collection: JIM1_ECACC cell viability assay (AID 1918964). The essentials: as §1
Assay [10] can be described thus: Quantitative High-Throughput drug screen in 47 multiple myeloma cell lines against the NCATS MIPE library collection: INA6_PLB cell viability assay (AID 1918965; further: nearly all actives have a fitted effect of over 55% in size). The essentials:
as §4

Assay [11] is described as follows: Quantitative High-Throughput drug screen in 47 multiple myeloma cell lines against the NCATS MIPE library collection: JJN3_DSMZ cell viability assay (AID 1918966; further: nearly all actives have a fitted effect of over 50% in size). The essentials:
as §1

Assay [12] is described as follows: Quantitative High-Throughput drug screen in 47 multiple myeloma cell lines against the NCATS MIPE library collection: H1112_PLB cell viability assay (AID 1918967; further: nearly all actives have a fitted effect of over 30% in size). The essentials:
as §1

Assay [13] is described as follows: Quantitative High-Throughput drug screen in 47 multiple myeloma cell lines against the NCATS MIPE library collection: KMS12BM_JCRB cell viability assay (AID 1918971). Further: nearly all actives have a fitted effect of over 35% in size. In outline: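 qHTS of the MIPE 4.0 collection: 500 myeloma cells/well, 48 h drug exposure at 37C in 5% CO2, then CellTiter-Glo for 5 min at room temperature before luminescence reading.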
The nature of assay [14]: Quantitative High-Throughput drug screen in 47 multiple myeloma cell lines against the NCATS MIPE library collection: KMS12PE_JCRB cell viability assay (AID 1918972). Further: nearly all actives have a fitted effect of over 30% in size. In outline: as §4
Assay [15] in a line: Quantitative High-Throughput drug screen in 47 multiple myeloma cell lines against the NCATS MIPE library collection: KMS20_JCRB cell viability assay (AID 1918973). Further: nearly all actives have a fitted effect of over 45% in size. In outline:
as §1

Assay [16] in a line: Quantitative High-Throughput drug screen in 47 multiple myeloma cell lines against the NCATS MIPE library collection: KHM11_PLB cell viability assay (AID 1918962). Further: nearly all actives have a fitted effect of over 35% in size. The essentials:
as §3

A short description of assay [17]: Quantitative High-Throughput drug screen in 47 multiple myeloma cell lines against the NCATS MIPE library collection: Karpas25_ECACC cell viability assay (AID 1918968; further: nearly all actives have a fitted effect of over 35% in size). The essentials: as §1
Assay [18] is described as follows: Quantitative High-Throughput drug screen in 47 multiple myeloma cell lines against the NCATS MIPE library collection: KMS27_JCRB cell viability assay (AID 1918970). Further: nearly all actives have a fitted effect of over 30% in size. In outline:
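ATP-based viability (CellTiter-Glo luminescence) is measured in cells treated 48 h with approved and investigational drugs at 37 °C. Controls are DMSO-only wells for full viability and media-only wells for none.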

Assay [19] in a line: Quantitative High-Throughput drug screen in 47 multiple myeloma cell lines against the NCATS MIPE library collection: AMO1_DSMZ cell viability assay (AID 1918927; further: nearly all actives have a fitted effect of over 30% in size). In outline:
as §1

Assay [20] in a line: Quantitative High-Throughput drug screen in 47 multiple myeloma cell lines against the NCATS MIPE library collection: KMS21BM_JCRB cell viability assay (AID 1918974). Particulars: ATP luminescence, 48 h; viability: at 45.8 µM (top of the series) unless noted. In outline:
as §1

Results filed as inconclusive are left out. The source made the active and inactive calls. The call rests on the fitted dose curve; in most records, active means well fitted curve in the direction sought with a large enough effect; inconclusive means small, poorly fitted or top-dose-only effect, or another doubt; inactive means no such curve, though single readings can be large; an effect the other way counts as inactive or inconclusive.
Potency means the concentration at half of the fitted maximal effect.

For the compound `O=C(C=Cc1c(C(=O)O)[nH]c2cc(Cl)cc(Cl)c12)Nc1ccccc1`, the Potency entry in assay [1], in [2], in assay [3], in assay [4], in assay [5] and in assay [6] was “inactive” throughout. Besides, the Potency result in [7], in assay [8], in assay [9], in [10], in [11] and in assay [12] was “inactive” each time. Also, the Potency entry in assay [13], in [14] and in assay [15] was “inactive” each time.
For the compound `CC(C)c1cnn2c(NCc3ccccc3)cc(N[C@@H](CO)[C@H](O)CO)nc12`, the Potency in assay [1] was 166 nM (active); in [2] it was 235 nM (active); in [3] it was 264 nM (active); in assay [4], 148 nM (active); in assay [5], 296 nM (active); in [6], 166 nM (active). Further, the Potency was 83.3 nM (active) in [7]; 148 nM (active) in [16]; 235 nM (active) in assay [8]; 132 nM (active) in assay [9]; 166 nM (active) in assay [10]; 235 nM (active) in assay [17]. Further, the Potency was 209 nM (active) in [18], 332 nM (active) in assay [13], 372 nM (active) in [14] and 235 nM (active) in assay [15].
As to `COc1ccc(-c2cc3c(C)nc(N)nc3n(C3CCC(OCCO)CC3)c2=O)cn1` (stereo not drawn), the Potency is 11.8 nM (active) in assay [1]; 132 nM (active) in assay [2]; 20.9 nM (active) in assay [3]; 187 nM (active) in assay [4]; 132 nM (active) in assay [5]; 23.5 nM (active) in assay [6]. Further, the Potency is 29.6 nM (active) in assay [16]; 66.2 nM (active) in assay [8]; 7.4 nM (active) in [9]; 148 nM (active) in assay [10]; 83.3 nM (active) in assay [11]; 662 nM (active) in [12]. The Potency in [17] is 26.4 nM (active); in [18], 26.4 nM (active); in [13], 59 nM (active); in [14], 372 nM (active); in assay [15], 26.4 nM (active).
Turning to `COC(=O)C[C@](O)(CCCC(C)(C)O)C(=O)O[C@@H]1C(OC)=C[C@]23CCCN2CCc2cc4c(cc2[C@H]13)OCO4`, the Potency result in [1], in assay [2], in assay [3], in assay [5], in assay [6] and in [7] was “inactive” each time. Moreover, the Potency entry in assay [16], in [8], in assay [9], in assay [12], in assay [18] and in assay [13] was “inactive” in each case. Also, in assay [14], the Potency result is “inactive”.
In the case of `CC(C)c1cc(-c2n[nH]c(=O)n2-c2ccc3c(ccn3C)c2)c(O)cc1O`, the Potency in assay [1] is 33.2 nM (active); in [19], 29.6 nM (active); in assay [3] it was 29.6 nM (active); in assay [4], 16.6 nM (active); in [5], 29.6 nM (active); in assay [6], 37.2 nM (active). Further, the Potency in assay [7] is 16.6 nM (active); in assay [8], 26.4 nM (active); in assay [9], 14.8 nM (active); in assay [10], 26.4 nM (active); in assay [17] it was 20.9 nM (active); in assay [18], 26.4 nM (active). Moreover, the Potency in assay [13] is 37.2 nM (active); in assay [14], 33.2 nM (active); in assay [15], 29.6 nM (active).
With `O=C(O)CCCc1c[nH]c2ccccc12`, the Potency entry in assay [1], in assay [2], in assay [4], in assay [5], in assay [6] and in [8] was “inactive” throughout. The Potency entry in [10], in assay [12], in [17], in assay [18] and in assay [14] was “inactive” each time.
On to `O=C(C=Cc1cccc(S(=O)(=O)Nc2ccccc2)c1)NO`, for which the Potency is 1710 nM (active) in [1]; 855 nM (active) in [19]; 960 nM (active) in [3]; 1080 nM (active) in assay [4]; 2410 nM (active) in [5]; 1080 nM (active) in assay [6]. For the same compound, the Potency is 1080 nM (active) in assay [7]; 3820 nM (active) in [16]; 5400 nM (active) in assay [8]; 762 nM (active) in assay [10]; 3400 nM (active) in [11]; 5400 nM (active) in [12]. The Potency was 1080 nM (active) in assay [17]; 2700 nM (active) in [18]; 1910 nM (active) in assay [13]; 1360 nM (active) in [14]; 1910 nM (active) in assay [15]; 540 nM (active) in assay [20].
As for `CCn1cc(-c2ccnc3[nH]c(-c4cccc(CN(C)C)c4)cc23)c(-c2ccc(NC(=O)N(C)C)cc2)n1`, the Potency in assay [1] is 3320 nM (active); in [19], 5260 nM (active); in assay [3], 5900 nM (active); in [4] it was 8330 nM (active); in assay [5], 20900 nM (active); in assay [6] it was 3320 nM (active). The Potency in assay [7] was 1870 nM (active); in assay [16], 3320 nM (active); in [8] it was 5260 nM (active); in [11], 16600 nM (active); in assay [12], 14800 nM (active); in assay [17], 4180 nM (active). In addition, the Potency in assay [18] was 7430 nM (active); in assay [13], 13200 nM (active); in assay [14], 5260 nM (active); in assay [20], 662 nM (active).
Consider `Cn1cc(-c2[nH]c3cc(NC(=O)[C@H](N)C4CCCCC4)cc4c3c2C=NNC4=O)cn1`, for which the Potency in assay [1] is 935 nM (active); in assay [2], 526 nM (active); in [3], 7430 nM (active); in [6] it was 526 nM (active); in [16] it was 1480 nM (active); in [10], 209 nM (active). For the same compound, the Potency is 935 nM (active) in [17]; 148 nM (active) in [18]; 1050 nM (active) in assay [13]; 1180 nM (active) in assay [14]; 935 nM (active) in assay [15]; 166 nM (active) in assay [20].
Take `COC(=O)C1=C(C)NC(C)=C(C(=O)OCCN2CCN(C(c3ccccc3)c3ccccc3)CC2)C1c1cccc([N+](=O)[O-])c1` (stereo not drawn): the Potency result in assay [1], in [2], in [5], in assay [6], in assay [16] and in assay [10] was “inactive” each time. The Potency entry in assay [12], in assay [17], in assay [14] and in [15] was “inactive” throughout.
